target: T1, Tyrosyl-tRNA synthetase, putative (Trypanosoma cruzi (strain CL Brener)) (UniProt Q4DSP6); assay: Trypanosoma cruzi tyrosyl tRNA synthetase (TcYRS) SOP; format: functional; design: scale not given: direction of the effect not stated beside the values; details: 30 µM
T1 sequence (whole entry): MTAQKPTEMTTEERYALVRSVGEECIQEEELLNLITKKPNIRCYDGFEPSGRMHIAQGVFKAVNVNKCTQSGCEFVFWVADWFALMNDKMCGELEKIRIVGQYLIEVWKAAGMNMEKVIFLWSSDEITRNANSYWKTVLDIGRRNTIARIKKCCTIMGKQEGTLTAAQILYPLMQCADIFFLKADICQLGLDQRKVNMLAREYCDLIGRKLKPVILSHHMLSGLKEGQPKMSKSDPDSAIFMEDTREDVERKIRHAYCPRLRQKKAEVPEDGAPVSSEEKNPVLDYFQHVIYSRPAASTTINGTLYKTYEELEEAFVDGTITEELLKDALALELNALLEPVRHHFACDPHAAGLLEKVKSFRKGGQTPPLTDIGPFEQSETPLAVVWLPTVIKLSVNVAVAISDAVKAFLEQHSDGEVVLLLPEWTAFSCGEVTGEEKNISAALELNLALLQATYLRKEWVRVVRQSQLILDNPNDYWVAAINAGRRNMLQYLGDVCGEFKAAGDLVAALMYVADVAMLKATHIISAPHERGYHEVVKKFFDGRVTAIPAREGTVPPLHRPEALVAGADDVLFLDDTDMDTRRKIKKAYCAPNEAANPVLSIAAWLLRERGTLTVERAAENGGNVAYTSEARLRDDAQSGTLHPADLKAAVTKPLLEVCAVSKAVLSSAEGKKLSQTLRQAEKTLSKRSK

Row | Compound | Percent Effect
1 | COCc1ccccc1NC(=O)[C@@H]1CCCN1C(=O)c1ccco1 | 5.13%
2 | CCc1nnc2n1CCN(CC(=O)Nc1sccc1C#N)C2 | 6.17%
3 | COCC1CCN(C(=O)c2cccc(S(=O)(=O)NCC3(C)COC3)c2)C1 (centres undefined) | 13.6%
4 | CC(C)N1CCC(NCc2cccnc2N(C)Cc2ccccc2)CC1 | 6.17%
5 | CCc1cnc(CN(C)C2CCN(CCc3cccs3)C2)o1 (centres undefined) | 18.5%
6 | CN(CCn1nc2ccccn2c1=O)CC(=O)N1CCCC1 | 2.6%
7 | Cc1ccc(-c2csc(N)c2C#N)cc1 | -12.8%
8 | O=C(NCCN1CCOCC1)c1ccc(-n2ccc3ccccc32)s1 | 11.5%
9 | Cc1cnn(CC2CN(c3ncnc4ccccc34)CCO2)c1 (centres undefined) | 1.27%
10 | O=S(=O)(Cc1ccccc1)NCc1ccco1 | 2.56%

target: Chromo domain-containing protein 1 (Saccharomyces cerevisiae (strain ATCC 204508 / S288c) (Baker's yeast)) (UniProt P32657); assay: ScCHD-1 Enzyme Inhibition Assay; format: functional; design: scale not given: in the data most compounds retested in dose-response had high values; details: 30 µM
Sequence (P32657 whole entry, the tested form may be a part): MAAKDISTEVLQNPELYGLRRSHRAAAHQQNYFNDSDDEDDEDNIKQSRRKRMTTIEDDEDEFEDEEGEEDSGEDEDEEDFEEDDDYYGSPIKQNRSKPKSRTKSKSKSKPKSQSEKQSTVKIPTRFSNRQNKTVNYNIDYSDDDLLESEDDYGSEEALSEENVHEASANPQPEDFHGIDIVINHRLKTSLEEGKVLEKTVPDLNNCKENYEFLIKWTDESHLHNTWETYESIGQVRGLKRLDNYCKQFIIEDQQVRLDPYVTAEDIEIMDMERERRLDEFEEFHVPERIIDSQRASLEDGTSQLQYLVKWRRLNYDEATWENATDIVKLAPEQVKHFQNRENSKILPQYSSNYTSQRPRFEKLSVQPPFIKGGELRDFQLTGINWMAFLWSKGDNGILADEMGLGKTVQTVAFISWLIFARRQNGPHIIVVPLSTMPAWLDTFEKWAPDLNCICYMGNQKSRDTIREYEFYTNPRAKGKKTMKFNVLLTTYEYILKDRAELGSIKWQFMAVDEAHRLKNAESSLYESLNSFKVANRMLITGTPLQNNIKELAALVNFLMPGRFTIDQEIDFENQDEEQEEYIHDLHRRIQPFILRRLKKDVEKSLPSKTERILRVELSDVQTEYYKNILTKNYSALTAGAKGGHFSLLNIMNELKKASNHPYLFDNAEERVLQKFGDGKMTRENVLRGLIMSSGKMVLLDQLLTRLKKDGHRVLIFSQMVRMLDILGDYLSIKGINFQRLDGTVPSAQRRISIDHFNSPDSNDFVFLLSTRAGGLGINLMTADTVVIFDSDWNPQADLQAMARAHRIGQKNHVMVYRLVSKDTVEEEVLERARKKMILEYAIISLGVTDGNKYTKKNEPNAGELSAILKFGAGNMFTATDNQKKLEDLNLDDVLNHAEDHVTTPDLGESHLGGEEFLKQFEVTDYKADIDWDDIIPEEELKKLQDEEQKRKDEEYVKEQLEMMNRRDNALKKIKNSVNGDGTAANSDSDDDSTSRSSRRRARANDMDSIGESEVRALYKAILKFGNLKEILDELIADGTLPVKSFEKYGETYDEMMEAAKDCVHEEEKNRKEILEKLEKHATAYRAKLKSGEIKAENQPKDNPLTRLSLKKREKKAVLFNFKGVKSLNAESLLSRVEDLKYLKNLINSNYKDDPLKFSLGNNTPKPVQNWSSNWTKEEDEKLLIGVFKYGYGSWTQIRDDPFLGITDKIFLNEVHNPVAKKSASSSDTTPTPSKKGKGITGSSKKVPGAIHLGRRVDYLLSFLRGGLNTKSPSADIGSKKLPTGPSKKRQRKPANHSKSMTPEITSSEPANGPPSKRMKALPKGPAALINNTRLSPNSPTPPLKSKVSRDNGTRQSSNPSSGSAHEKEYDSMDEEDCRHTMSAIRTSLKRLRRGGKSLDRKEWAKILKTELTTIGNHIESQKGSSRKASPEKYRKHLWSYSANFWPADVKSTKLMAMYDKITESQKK

Row | Compound | Percent Effect
11 | COc1cc(CNCCc2nc(C)cs2)cc2c1OCCO2 | -7.14%
12 | Cc1ccc(CN(Cc2ccccn2)C2CC(C)(C)NC(C)(C)C2)s1 | -9.63%
13 | CCc1ccccc1C(=O)N1CCN(S(C)(=O)=O)[C@@H](C)C1 | -1.37%
14 | COCCN(Cc1ccc(F)cc1Cl)C(=O)c1ccc(=O)[nH]n1 | -5.81%
15 | CC(Oc1ccccc1C(F)(F)F)C(=O)NCC(N)=O (centres undefined) | 2.04%
16 | Cc1cc(-c2cnc(N3CCNC(=O)C3)nc2-c2ccc(C)o2)on1 | -16.5%
17 | Cc1csc(CNC(=O)NCCc2ccc3c(c2)OCCO3)n1 | -17.6%
18 | O=C1COC2(CCN(CC3CC3)CC2)CN1c1ccccc1 | -1.91%
19 | COc1ccc(CCN2CCC(N3CCN(C)C3=O)CC2)cc1 | -7.97%
20 | CCOC(=O)c1c(NC(=O)CN2CCN(C(C)=O)CC2)sc2c1CCC2 | -4.6%
21 | CC(C)(C(=O)NCC(N)=O)c1ccccc1F | -1.29%
22 | COc1c(CNCCNC(=O)Cc2ccc(F)cc2)c(C)nn1C | -8.36%
23 | Cc1ccc(C(=O)N2CCO[C@H]3[C@@H](OCc4ccccn4)CC[C@@H]32)o1 | -6.69%
24 | CN1N=C(C(=O)NCc2ccc3c(c2)CCCN3C)CCC1=O | -23%
25 | Cc1ccc(CCC(=O)N(C)CCN2CCOCC2)c(C)c1 | 4.92%
26 | c1cnnc(N2CCCC2CNCc2nc3ccccc3o2)c1 (centres undefined) | -2.93%
27 | Cc1nc(C(=O)N2CCCC2c2c(C)nn(C)c2C)ccc1C#N (centres undefined) | 10.7%
28 | Cc1noc([C@H]2C[C@@H]3CCN(CC4CC4)C[C@H]3O2)n1 | -3.28%
29 | CCOCC(=O)N1C[C@@H](NC(C)=O)[C@H](c2ccc(OC)cc2)C1 | -1.7%
30 | CCN1CC2(CCNCC2)COc2ccccc2S1(=O)=O | -8.01%

Row | Compound | Percent Effect
31 | O=C(O)C1(Cc2cc(-c3cccc(F)c3)no2)CCOCC1 | -5.82%
32 | COc1ccc(C2(NC(=O)CCn3cncn3)CCCCC2)cc1 | -14.1%
33 | CCC(CNC(=O)Nc1cnn(CC)c1)N1CCCC1 (centres undefined) | -5.82%
34 | CC1CCCCN1CCNC(=O)c1ccn(-c2ccc(F)cc2)n1 (centres undefined) | -19.6%
35 | CN1CCCC(c2cccc(Cc3ccccc3Cl)n2)C1 (centres undefined) | -7.93%
36 | COCC1CN(C(=O)CNC(C)=O)Cc2ncnn2C1 (centres undefined) | 0.679%
37 | CCN(Cc1nc(C(C)C)no1)Cc1cccs1 | -5.13%
38 | CCc1nc(CN2CCCN(c3nc4ccccc4o3)CC2)no1 | -0.262%
39 | CC(NC(=O)Cn1cccn1)c1cccnc1 (centres undefined) | -3.89%
40 | COCc1ccccc1NC(=O)[C@@H]1CCCN1C(=O)c1ccco1 | -1.82%
41 | CCc1nnc2n1CCN(CC(=O)Nc1sccc1C#N)C2 | -3.17%
42 | COCC1CCN(C(=O)c2cccc(S(=O)(=O)NCC3(C)COC3)c2)C1 (centres undefined) | -4.61%
43 | CC(C)N1CCC(NCc2cccnc2N(C)Cc2ccccc2)CC1 | -5.77%
44 | CCc1cnc(CN(C)C2CCN(CCc3cccs3)C2)o1 (centres undefined) | -5.25%
45 | CN(CCn1nc2ccccn2c1=O)CC(=O)N1CCCC1 | 29.3%
46 | Cc1ccc(-c2csc(N)c2C#N)cc1 | 2.72%
47 | O=C(NCCN1CCOCC1)c1ccc(-n2ccc3ccccc32)s1 | -7.3%
48 | Cc1cnn(CC2CN(c3ncnc4ccccc34)CCO2)c1 (centres undefined) | -3.24%
49 | O=S(=O)(Cc1ccccc1)NCc1ccco1 | 0.387%
